Only some compounds are listed: those with a hit (about 2.5% of all), similar ones and a draw of the others.
Myc binder: binders of human c-Myc. AID 624141. hit rate 1.5% among 17,000. calls only. P01106. small molecule microarray, His-c-Myc binding, anti-His fluorescence;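 active = spot fluorescence over background with P-value below 7% in all four replicate spots, showing protein binding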;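 note: score is binary with 100 for all four spots passing and 0 otherwise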
Target sequence (P01106 whole entry, looked up): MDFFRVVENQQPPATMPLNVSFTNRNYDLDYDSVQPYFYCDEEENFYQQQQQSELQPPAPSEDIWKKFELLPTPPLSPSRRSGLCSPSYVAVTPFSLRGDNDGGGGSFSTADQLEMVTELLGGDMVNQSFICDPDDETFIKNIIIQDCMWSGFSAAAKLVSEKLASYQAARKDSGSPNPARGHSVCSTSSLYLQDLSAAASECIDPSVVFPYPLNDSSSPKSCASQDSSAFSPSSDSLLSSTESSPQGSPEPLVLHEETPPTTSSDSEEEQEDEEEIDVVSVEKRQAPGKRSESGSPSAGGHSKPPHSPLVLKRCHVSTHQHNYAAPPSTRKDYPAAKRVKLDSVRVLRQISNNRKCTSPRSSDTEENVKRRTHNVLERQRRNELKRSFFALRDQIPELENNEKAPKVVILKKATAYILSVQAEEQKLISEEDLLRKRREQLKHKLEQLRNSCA
NFkB binder: NF-kappa-B p105 (human) binding | P19838 | Small molecule microarray, anti-His fluorescence binding | calls only | hit rate 1.3% among 17,000 | AID 624139;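 active = spot fluorescence over background significantly raised, with a chance value under 7% in all four replicate spots of the compound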;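 note: probe protein is his-tagged human p50 processed subunit at 1 µg/ml; raw spot fluorescence signals with no normalization applied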
p53 mut binder: binders of human mutant p53; AID 624136; small molecule microarray binding, anti-GST fluorescence; calls only; hit rate 0.4% among 17,000;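 active = compounds whose four printed spots each glow above background more than chance allows, each with a p-value under 7%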
STAT3 binder: binders of human STAT3; Small molecule microarray, His-STAT3 binding, anti-His fluorescence; calls only; hit rate 0.2% among 17,000;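 active = compounds whose four printed spots each show fluorescence over background unusually high for their array block, chance value under 7%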
Numbers without * were called inactive; i = inactive; + = active, no number.

SMILES	Myc binder	NFkB binder	p53 mut binder	STAT3 binder
C[C@@H]1CN([C@H](C)CO)C(=O)c2cc(NC(=O)NC3CCCCC3)ccc2O[C@@H]1CN(C)C(=O)NC1CCCCC1	i	i	i	i
CC12C=CC(=O)C=C1CCC1C2=CCC2(C)C1CC[C@@H]2C(=O)CN1CCN(c2cc(N3CCCC3)nc(N3CCCC3)n2)CC1 (stereo partly specified)	+	i	i	i
C[C@H]1CN([C@@H](C)CO)C(=O)c2cccc(NS(=O)(=O)c3cn(C)cn3)c2O[C@H]1CN(C)C(=O)Nc1ccc(C(F)(F)F)cc1	i	i	i	i
C[C@@H]1CCCCO[C@@H](CN(C)Cc2ccc(C(=O)O)cc2)[C@@H](C)CN([C@H](C)CO)C(=O)c2cc(NC(=O)c3ccncc3)ccc2O1	i	i	i	i
C[C@H](CO)N1C[C@H](C)[C@H](CN(C)C(=O)Nc2ccc(C(F)(F)F)cc2)OCCCC[C@H](C)Oc2ccc(NC(=O)Nc3ccc(F)cc3)cc2C1=O	i	+	i	i
C[C@H](CO)N1C[C@H](C)[C@@H](CN(C)C(=O)Nc2ccc(F)cc2)Oc2c(NC(=O)Nc3ccc(F)cc3)cccc2C1=O	i	i	i	i
COc1ccc(NC(=O)Nc2ccc3c(c2)CC(=O)N([C@@H](C)CO)C[C@H](C)[C@@H](CN(C)Cc2ccc(Oc4ccccc4)cc2)O3)cc1	i	i	+	i
COc1cccc(CN2CCN(C(=O)c3cc(-c4ccccn4)nc4ccc(Cl)cc34)CC2)c1	i	i	+	i
CN(CC(=O)O)S(=O)(=O)c1ccc2c(c1)OCCO2	i	i	i	i
C/C=C(\C)C(=O)O[C@H]1[C@H](OC(C)=O)[C@@]2(CO)C(CC1(C)C)C1=CCC3[C@@]4(C)CC[C@H](O[C@@H]5O[C@H](C(=O)O)[C@@H](O)[C@H](O[C@@H]6O[C@H](CO)[C@H](O)[C@H](O)[C@H]6O[C@@H]6O[C@@H](C)[C@H](O)[C@@H](O)[C@H]6O)[C@H]5O[C@@H]5O[C@H](CO)[C@@H](O)[C@H](O)[C@H]5O)C(C)(C)C4CC[C@@]3(C)[C@]1(C)C[C@H]2O (stereo partly specified)	i	+	i	i
COc1ccccc1NC(=O)Cn1c(C(F)(F)F)nc2ccccc21	i	i	i	i
CC(C)=CCC[C@](C)(O[C@@H]1O[C@H](CO[C@@H]2O[C@@H](CO)[C@H](O)[C@H]2O)[C@@H](O)[C@H](O)[C@H]1O)[C@H]1CC[C@]2(C)C1[C@H](O)CC1[C@@]3(C)CC[C@H](O[C@@H]4O[C@H](CO)[C@@H](O)[C@H](O)[C@H]4O[C@@H]4O[C@H](CO)[C@@H](O)[C@H](O)[C@H]4O)C(C)(C)C3CC[C@]12C (stereo partly specified)	+	+	i	i
Cc1ccc(S(=O)(=O)NC(Cc2c[nH]c3ccccc23)C(=O)O)cc1 (stereo unspecified)	i	i	i	i
C[C@@H]1CN([C@@H](C)CO)C(=O)c2cc(NC(=O)Nc3ccc(F)cc3)ccc2O[C@@H](C)CCCCO[C@H]1CN(C)C(=O)Cc1ccccc1	+	+	i	i
C[C@@H]1CCCCO[C@H](CN(C)C(=O)c2ccncc2)[C@H](C)CN([C@@H](C)CO)C(=O)c2cc(NS(=O)(=O)c3ccccc3)ccc2O1	i	i	i	i
C[C@H]1CN([C@@H](C)CO)C(=O)c2cccc(NC(=O)NC3CCCCC3)c2O[C@H]1CN(C)S(=O)(=O)c1ccc(Cl)cc1	+	i	i	i
C[C@H](CO)N1C[C@H](C)[C@H](CN(C)C(=O)NC2CCCCC2)Oc2ccc(NS(=O)(=O)c3cccs3)cc2C1=O	i	i	i	i
C[C@H]1CN([C@@H](C)CO)C(=O)Cc2cc(NC(=O)Cn3cnnn3)ccc2O[C@@H]1CN(C)S(=O)(=O)c1ccccc1	i	i	i	i
C[C@@H]1CN([C@H](C)CO)C(=O)c2cccc(NC(=O)Nc3cccc4ccccc34)c2O[C@@H]1CN(C)S(=O)(=O)c1ccc(Cl)cc1	i	i	i	i
Cc1ccc(S(=O)(=O)NC(=O)COc2cccc3ccccc23)c(C)c1	+	i	i	i
COc1ccc(Cn2c3ccc(Br)cc3c3nc4ccccc4nc32)cc1OC	+	i	i	i
O=C1c2ccccc2C(=O)N1OS(=O)(=O)c1cccc2cccnc12	i	i	i	i
CC#CCOC(=O)C1=CCCN(C)C1	+	+	i	+
CC1(C)CC[C@]2(C(=O)O)CC[C@]3(C)C(=CCC4[C@@]5(C)CC[C@H](O[C@@H]6O[C@H](C(=O)O)[C@@H](O[C@@H]7O[C@H](CO)[C@@H](O)[C@H](O)[C@H]7O)[C@H](O)[C@H]6O[C@@H]6O[C@H](CO)[C@@H](O)[C@H](O)[C@H]6O)C(C)(C)C5CC[C@]43C)C2C1 (stereo partly specified)	+	+	i	+
O=C(O)CCNC(=O)c1cncc(Br)c1	+	i	i	i
SMILES	Myc binder	NFkB binder	p53 mut binder	STAT3 binder
C[C@@H]1CCCCO[C@@H](CN(C)C(=O)Nc2ccc(C(F)(F)F)cc2)[C@H](C)CN([C@@H](C)CO)C(=O)c2cc(NC(=O)c3ccncc3)ccc2O1	+	+	i	i
CNC[C@H]1Oc2ccc(NC(=O)C3CC3)cc2C(=O)N([C@@H](C)CO)C[C@@H]1C	i	i	i	i
C[C@@H]1CN([C@@H](C)CO)C(=O)c2cc(NS(=O)(=O)c3ccccc3)ccc2O[C@@H](C)CCCCO[C@@H]1CN(C)C(=O)C1CCCCC1	i	i	i	+
N#Cc1cc(C#N)c(SCCN2CCOCC2)nc1N	i	i	+	i
C[C@@H]1CCCCO[C@@H](CN(C)C(=O)Nc2ccc(C(F)(F)F)cc2)[C@H](C)CN([C@@H](C)CO)C(=O)c2cc(NS(C)(=O)=O)ccc2O1	+	i	i	i
CNC[C@H]1Oc2ccc(NS(=O)(=O)c3cn(C)cn3)cc2CC(=O)N([C@@H](C)CO)C[C@@H]1C	i	i	i	i
COC(=O)C(CC#Cc1ccc2c(c1)[C@]1(C(=O)N2)[C@H](C(=O)N2CCCCCCC2)[C@H]2C(=O)O[C@H](c3ccccc3)[C@H](c3ccccc3)N2[C@@H]1c1ccccc1OCCO)C(=O)OC	i	+	i	i
Cc1cc(-n2nc3ccccc3n2)c2oc(SCc3nnc(-c4ccccc4)o3)nc2c1	i	i	i	i
C[C@H](CO)N1C[C@H](C)[C@@H](CN(C)CC2CC2)OCCCC[C@H](C)Oc2ccc(NC(=O)NC3CCCCC3)cc2C1=O	i	i	i	i
C[C@@H]1CCCCO[C@H](CN(C)C(=O)CCC(F)(F)F)[C@H](C)CN([C@@H](C)CO)C(=O)c2cc(NC(=O)CCC(F)(F)F)ccc2O1	i	+	i	i
COc1ccc(NCC(O)Cn2ccc3ccccc32)cc1 (stereo unspecified)	i	i	i	i
O=C(Cn1c(NCCCO)nc2ccccc21)c1ccc(Cl)c(Cl)c1	i	i	i	i

Bioassay records as filed in PubChem BioAssay.
